From PubChem BioAssay (NCATS)
Inconclusive results are not listed. Where a call stands in place of a potency, no number is given. Active and inactive are the calls of the source. The call rests on the fitted dose curve; in most records, active means well fitted inhibition curve with a large enough effect; inconclusive means small, poorly fitted or top-dose-only effect; inactive means no such curve, though single readings can be large or run the other way.

Tested on: Zika virus NS2B-NS3 protease (linked construct)
Assay: Primary screen NINDS Rhodamine qHTS for Zika virus inhibitors (AID 1347160); further: nearly all actives have a fitted effect of over 55% in size
Conditions: purified NS2B-NS3 protease, Rhodamine110 substrate fluorescence; series mostly up to 57.1 µM
Outline: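 Kinetic fluorescence (Ex 480 nm, Em 540 nm) over 15 min with 1.5 microM Rhodamine110 peptide and 25 nM linked protease.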
Potency means the concentration at half of the fitted maximal effect.

SMILES | Potency
COc1cccc(NCCC2(c3ccccc3)CC(C)(C)OC(C)(C)C2)c1 | inactive
CNC(=O)c1cc(Oc2ccc(NC(=O)c3cccc(C(F)(F)F)c3)cc2)ccn1 | inactive
CC(=O)O[C@H]1CC(C)(C)CC2[C@]13CO[C@@]21CCC2[C@@]4(C)CC[C@H](O[C@@H]5OC[C@H](O[C@@H]6O[C@H](CO)[C@@H](O)[C@H](O)[C@H]6O[C@@H]6OC[C@@H](O)[C@H](O)[C@H]6O)[C@H](O)[C@H]5O[C@@H]5O[C@H](CO)[C@@H](O)[C@H](O)[C@H]5O)[C@@](C)(CO)C4CC[C@@]2(C)[C@]1(C)C[C@H]3O (stereo not given in full) | inactive
CCOc1ccc(-n2c([C@@H](C)N(Cc3cccnc3)C(=O)Cc3ccc(OC(F)(F)F)cc3)nc3ncccc3c2=O)cc1 | inactive
CC[C@@H](C)[C@@H]1OC2(C=C[C@H]1C)C[C@@H]1C[C@H](C/C=C(\C)[C@H](O[C@H]3C[C@H](OC)[C@H](O[C@H]4C[C@H](OC)[C@H](NC(C)=O)[C@H](C)O4)[C@H](C)O3)[C@H](C)/C=C/C=C3\CO[C@H]4[C@H](O)C(C)=C[C@@H](C(=O)O1)[C@@]34O)O2 (stereo not given in full) | inactive
O=C(NC[C@H](O)CN1CCc2ccccc2C1)c1ccnc(NC2CCC2)c1 | inactive
Nc1nccc(-c2c(-c3ccc(F)cc3)ncn2C2CCCCC2)n1 | inactive
Cc1ccc(-c2cn3c4c(sc3n2)CCCC4)cc1 | inactive
CCOC(=O)N1c2ccc(C(F)(F)F)cc2C(N(Cc2cc(C(F)(F)F)cc(C(F)(F)F)c2)C(=O)OC)CC1CC (stereo not given) | inactive
O=C(Nc1ccccc1)N1CCN(c2nc(-c3ccccc3)ns2)CC1 | inactive
COC(=O)C1=CO[C@@H](O[C@@H]2O[C@H](CO)[C@@H](O)[C@H](O)[C@H]2O)[C@H]2[C@@H]1C=C[C@]21C=C([C@H](C)OC(=O)/C=C/c2ccc(O)cc2)C(=O)O1 | inactive
CN1CCN(c2ccc(OC(F)(F)F)c(Nc3ncc4c(n3)-c3c(c(C(N)=O)nn3CCO)CC4)c2)CC1 | inactive
CNCc1cc(-c2ccccc2F)n(S(=O)(=O)c2cccnc2)c1 | inactive
CCOC(=O)N1CCC(CN(Cc2ccc(Cl)cc2)Cc2ccc([N+](=O)[O-])s2)C1 (stereo not given) | inactive
Cc1[nH]c2ccc(F)cc2c1-c1nc2c3cccnc3c3ncccc3c2[nH]1 | inactive
C=C1C(=O)O[C@@H]2C3C(=C(C)[C@@H](O)[C@@H](OC(=O)/C(=C/C)COC(C)=O)[C@@H]12)C(=O)[C@H]1O[C@@]31C (stereo not given in full) | inactive
C=CC(=O)N1CCN(C(=O)CNc2cc(-c3ccccc3Cl)c(Cl)cc2OC)CC1 | inactive
COc1cc(C(=O)NCC2(N(C)C)CCCC2)cc(OC)c1OCc1ccccc1 | inactive
CCc1cc2c(cc1CC)CC(NCC(O)c1ccc(O)c3[nH]c(=O)ccc13)C2 (stereo not given) | inactive
Fc1ccc(N2CCCCC2)c(NC(=S)c2ccncc2)c1 | inactive

SMILES | Potency
Cc1cc(N2CCN(C(=O)Oc3ccc(-c4ccccc4)cn3)CC2)c2ccccc2n1 | inactive
C/C=C(\C)C(=O)OC1C(C)C2(O)C(C=C(CO)CC3(O)C(=O)C(C)=CC32)C2C(C)(C)C12OC(=O)C(C)C (stereo not given) | inactive
CCC(=C(c1ccc(OCCN2CCCC2)cc1)c1ccc(OCCN2CCCC2)cc1)c1ccccc1 | inactive
CCN(CC)C(=O)C(c1ccccc1)N1CCN(c2ccc(NC(=O)c3ccccc3-c3cccnc3)cc2F)CC1 (stereo not given) | inactive
N#Cc1ccc(Nc2nc(-c3ccc(O)cc3O)cs2)cc1C(F)(F)F | 17.8 µM (active)
C=C1C(=O)OC2C(OC(=O)C=C(C)C)C(C)=C3C(=O)C=C(C)C3C(O)C12 (stereo not given) | inactive
COc1ccc([C@H](Cc2ccncc2)c2ccccc2)cc1OC1CCCC1 | inactive
COc1ccccc1-c1ccc(-c2cn(C(=O)N3CCCCC3Cc3ccccc3)nn2)cc1 (stereo not given) | inactive
C=CC(=O)N1CCC(Oc2cc3c(Nc4ccc(Cl)c(Cl)c4F)ncnc3cc2OC)CC1 | inactive
CCOC(=O)c1csc(Nc2ccc(Cl)cc2)n1 | inactive
CC(=O)C=C=C1C(C)(C)CC(O)CC1(C)O[C@@H]1O[C@H](CO[C@H]2OC[C@](O)(CO)[C@H]2O)[C@@H](O)[C@H](O)[C@H]1O (stereo not given in full) | 11.2 µM (active)
Cn1sc(=O)n(Cc2ccccc2)c1=O | inactive
COc1ccc(N(C(=O)Nc2c(C)cccc2C)c2cc(Nc3ccc(N4CCN(C)CC4)cc3)ncn2)c(OC)c1 | inactive
C1=C/COCc2cc(ccc2OCCN2CCCC2)Nc2nccc(n2)-c2cccc(c2)COC/1 | inactive
CNC(=O)[C@@H](c1ccccc1)N1CCc2cc(OC)c(OC)cc2[C@@H]1CCc1ccc(C(F)(F)F)cc1 | inactive
COc1cc(C#N)ccc1S(=O)(=O)Nc1ccc2c(c1)cc(C)c(=O)n2C | inactive
Cc1ccc(NC(=O)c2ccc(CN3CCNCC3)cc2)cc1Nc1nccc(-c2cccnc2)n1 | inactive
COc1cc(/C=C/C(=O)NCCn2c(C(F)(F)F)cc3ccccc32)cc(OC)c1OC | inactive
COc1ccc2[nH]c(=O)c3c(c2c1)OC(C)(C)C=C3 | inactive
CC(=O)Nc1cccc(-c2csc(Nc3cc(C)ccn3)n2)c1 | inactive
